For six molecules, activation, Potency and viability results are on record in PubChem BioAssay (NCATS).

“And” between values parts separate entries of the source, which are not always exact repeats. Identical values can stand only once. Records with an inconclusive call do not appear. Unmarked numbers belong to inactive results. The source made the active and inactive calls. Calls follow the shape of the dose curve; as a rule, active = well fitted curve in the direction sought with a large enough effect; inconclusive = small, poorly fitted or top-dose-only effect, or another doubt; inactive = no such curve, though single readings can be large; an effect the other way counts as inactive or inconclusive.

Assay [1] has as its target Cellular tumor antigen p53 (Homo sapiens) (UniProt P04637). Kind of assay: Primary qHTS for small molecule compounds that upregulate eGFP-tagged delta133p53alpha (in N-terminal) cells. (AID 2060322). Also: nearly all actives have a fitted effect of over 75% in size. Also: potency is read from the fitted curve at half-maximal effect.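 As to activation: series mostly up to about 56 µM; 0% = DMSO vehicle and 100% = reference activator.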 Conditions: NCI-H358 eGFP-delta133p53alpha fluorescence, 24 h; activation: stronger effect = higher value. The method, boiled down: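 NCI-H358 cells pre-induced 24 h with 10 ng/ml doxycycline to express N-terminal eGFP-delta133p53alpha, then dosed 24 h at 37C without doxycycline; fixed, Hoechst-stained, GFP intensity by laser scanning cytometry, normalized to DMSO (0%) and 57.5 uM 5-azacytidine (100%).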

Assay [2] deals with Aldehyde dehydrogenase, mitochondrial (Homo sapiens) (UniProt P05091). Kind of assay: qHTS for Inhibitors of the Aldehyde Dehydrogenase Family (ALDH2) Primary screen (AID 2061308).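 Also: plate controls were vehicle for no effect and reference inhibitor for full effect; nearly all actives have a fitted effect of over 55% in size.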 On the technique in general: Quantitative high-throughput screening tests each substance at several concentrations.
Assay [3] addresses Retinaldehyde dehydrogenase 3 (Homo sapiens) (UniProt P47895). In words: qHTS for Inhibitors of the Aldehyde Dehydrogenase Family (ALDH1A3) Primary screen (AID 2061315).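 Also: plate controls were DMSO vehicle for no effect and reference inhibitor for full effect.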
A short description of assay [4]: BET inhibitor-based combinations targeting novel dependencies in MECOM-rearranged (r) AML: SET-2 cell line (AID 2202231). Also: nearly all actives have a fitted effect of over 35% in size. Also: potency is read from the fitted curve at half-maximal effect.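 As to viability: plate controls were DMSO treated cells for no effect and wells without cells for full effect.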 The settings on record: SET-2 AML cells viability, CellTiter-Glo luminescence, 48 h; viability: stronger effect = lower value, concentration not given here. In outline:
(§1)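 Here, 11-point titrations of each agent were applied to 500 seeded cells and incubated 48 hr; CellTiter-Glo signal, scaled against DMSO and empty wells, was integrated as AUC, then Z-scored within the individual line.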
For orientation: ATP-based viability assays read luminescence as a measure of living cells.

The nature of assay [5]: BET inhibitor-based combinations targeting novel dependencies in MECOM-rearranged (r) AML: MV-4-11 cell line (AID 2202233). Also: potency is read from the fitted curve at half-maximal effect; nearly all actives have a fitted effect of over 45% in size. The method, boiled down: (§2)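 Normalized to DMSO and empty-well controls, the luminescence data from CellTiter-Glo after 48 hr drug exposure were fitted across 11 concentrations. Reported metrics are area under the dose-response curve and its Z-transformed form.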

Assay [6] in a line: BET inhibitor-based combinations targeting novel dependencies in MECOM-rearranged (r) AML: OCI-AML3 cell line (AID 2202232). Also: potency is read from the fitted curve at half-maximal effect; nearly all actives have a fitted effect of over 35% in size. The settings on record: Potency: OCI-AML3 viability. The method, boiled down:
as §1

The nature of assay [7]: BET inhibitor-based combinations targeting novel dependencies in MECOM-rearranged (r) AML: UCSD-AML1 cell line (AID 2202235). Also: nearly all actives have a fitted effect of over 40% in size. Also: potency is read from the fitted curve at half-maximal effect. The method, boiled down: as §2
Assay [8] in a line: BET inhibitor-based combinations targeting novel dependencies in MECOM-rearranged (r) AML: AML-191 cell line (AID 2202236; also: potency is read from the fitted curve at half-maximal effect; nearly all actives have a fitted effect of over 35% in size). The method, boiled down: as §1
Assay [9] in a line: BET inhibitor-based combinations targeting novel dependencies in MECOM-rearranged (r) AML: HNT-34 cell line (AID 2202234). Also: potency is read from the fitted curve at half-maximal effect; nearly all actives have a fitted effect of over 35% in size. In outline:
as §2

Assay [10] is described as follows: BET inhibitor-based combinations targeting novel dependencies in MECOM-rearranged (r) AML: AML-194 cell line (AID 2202237; also: potency is read from the fitted curve at half-maximal effect; nearly all actives have a fitted effect of over 40% in size). In outline: as §1

Cellular tumor antigen p53 (Homo sapiens), sequence (P04637 whole entry, looked up): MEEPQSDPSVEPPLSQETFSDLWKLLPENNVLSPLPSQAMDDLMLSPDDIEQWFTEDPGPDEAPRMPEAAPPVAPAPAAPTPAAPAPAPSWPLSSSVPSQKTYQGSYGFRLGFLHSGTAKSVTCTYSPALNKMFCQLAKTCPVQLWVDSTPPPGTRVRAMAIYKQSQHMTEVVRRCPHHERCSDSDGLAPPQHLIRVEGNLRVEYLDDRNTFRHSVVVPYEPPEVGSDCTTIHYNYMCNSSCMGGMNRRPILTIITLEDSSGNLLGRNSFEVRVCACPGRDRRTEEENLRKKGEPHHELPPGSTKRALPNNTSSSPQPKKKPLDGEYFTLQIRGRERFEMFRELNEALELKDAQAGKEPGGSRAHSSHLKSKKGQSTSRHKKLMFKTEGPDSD

In general, viability refers to a read-out of living cells in per cent, often relative to untreated cells. For `Cc1cc(CS(=O)(=O)c2ccccc2)cc(OCc2ccc(CN3CCC[C@@H]3CO)cc2)c1`, in assay [1], the activation was 3.67%. Also, the Potency result in [2] and in assay [3] was “inactive” in each case. In addition, in [4], the viability was 87.8%. Besides, the Potency in assay [5] is 10.5 µM (active).
On to `CCC(=O)N[C@H]1CC[C@H](C(=O)N(C)c2ccc(-c3nc4ccccc4o3)cc2)C1`, for which, in assay [1], the activation is 18%. For the same molecule, the Potency entry in assay [2], in assay [3] and in assay [7] was “inactive” each time. Also, the viability in assay [4] was 98.9%. Besides, the results for the Potency in assay [6] and in [8] were 18.6 µM (active) and 20.9 µM (active), respectively.
As to `Cc1cc(Nc2cc(CN3CCOCC3)c3nc(C)c(Cc4ccc(Cl)cc4F)n3n2)n[nH]1`, the Potency in assay [1] was 27.3 µM (active); in assay [4] it was 2.63 µM (active); in [5], 0.235 µM (active); in assay [9], 2.35 µM (active); in assay [7] it was 2.35 µM (active); in assay [8] it was 0.742 µM (active). In assay [10], the Potency is 1.48 µM (active). In addition, the Potency entry in [2] and in [3] was “inactive” throughout.
In the case of `CC(=O)Nc1nc(C)c(-c2ccc(Cl)c(S(=O)(=O)NCCO)c2)s1`, in [1], the activation was 12.7% and -14.3%. Moreover, the Potency result in assay [2] and in assay [3] was “inactive” throughout. Moreover, the Potency is 14.8 µM (active) in [4]; 3.72 µM (active) in assay [5]; 5.25 µM (active) in assay [9]; 3.72 µM (active) in assay [7]; 5.25 µM (active) in assay [8]; 4.17 µM (active) in [10].
As for `CCS(=O)(=O)N1CCN(c2ccc(Nc3ncc(C(N)=O)c(NC4CC4)n3)cc2)CC1`, in [1], the activation was 25.7%. For the same molecule, the Potency entry in assay [2] and in assay [3] was “inactive” in each case. Also, the Potency in assay [4] was 4.17 µM (active); in [6], 13.2 µM (active); in [7], 0.372 µM (active); in [8], 4.68 µM (active); in assay [10], 4.68 µM (active).
Turning to `CCOc1ccn(-c2ccc(F)cc2)c(=O)c1C(=O)Nc1ccc(Oc2ccnc(N)c2Cl)c(F)c1`, in assay [1], the activation was 49.1%. In addition, the Potency result in assay [2], in assay [3] and in assay [7] was “inactive” in each case. In [4], the viability is 104%. Also, the Potency in assay [5] was 1.48 µM (active); in assay [9], 11.8 µM (active); in [8], 8.33 µM (active).
